Compound activity deposited in PubChem by The Scripps Research Institute Molecular Screening Center.
FBW7 act: activators of human E3 ligase FBW7. AlphaScreen FBW7–phospho-cyclin E peptide binding, activator screen. Q969H0. AID 1259310. normalized activity (activation), % at 26.1 µM. 0.13% of 650,000 active; in the data active means normalized activity above about 1.9%;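 further: purified mutant Fbw7 with reduced substrate affinity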
TEAD-YAP inh: TEAD-YAP interaction inhibition; 1.4% of 640,000 active; inhibition, % at 9.12 µM; HEK-TIYL cells, TEAD-Gal4/YAP UAS-luciferase luminescence; in the data active means inhibition above about 32%;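 further: 0% = median of test compound wells and 100% = reference inhibitor wells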
GPR151 ag: human GPR151 activation; Q8TDV0; PathHunter beta-arrestin GPR151 cells, luminescence; activation, % at 11.2 µM; 1% of 650,000 active; AID 1508602; in the data active means activation above about 4.9%;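 further: 0% = median of compound wells and 100% = cells with positive control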
MITF inh: human MITF inhibition, primary screen; O75030; AlphaScreen MITF homodimerization, bead proximity signal; inhibition, % at 2.6 µM; 0.91% of 650,000 active; AID 1259374; in the data active means inhibition above about 50%;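 further: 0% = vehicle wells with protein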
Target sequence (O75030 whole entry, looked up): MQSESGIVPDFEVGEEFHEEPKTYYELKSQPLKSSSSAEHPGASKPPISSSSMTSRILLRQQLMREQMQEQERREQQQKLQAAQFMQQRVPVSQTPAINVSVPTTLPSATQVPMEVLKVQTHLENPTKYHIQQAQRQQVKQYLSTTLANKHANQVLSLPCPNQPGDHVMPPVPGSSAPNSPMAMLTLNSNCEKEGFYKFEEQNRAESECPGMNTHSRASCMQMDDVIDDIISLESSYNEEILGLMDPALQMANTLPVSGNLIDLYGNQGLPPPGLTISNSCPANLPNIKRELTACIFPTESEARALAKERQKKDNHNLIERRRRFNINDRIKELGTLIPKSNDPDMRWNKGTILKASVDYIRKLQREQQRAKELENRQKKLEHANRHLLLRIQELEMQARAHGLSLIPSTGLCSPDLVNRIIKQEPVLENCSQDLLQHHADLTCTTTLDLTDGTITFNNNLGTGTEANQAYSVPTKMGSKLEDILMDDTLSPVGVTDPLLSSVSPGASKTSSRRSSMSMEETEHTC
MITF confirm: confirmation of human MITF inhibitors. shares compounds with MITF inh. AlphaScreen MITF homodimerization, biotin/His-MITF beads. inhibition, % at 2.6 µM. 16% of 4,700 active. AID 1259372;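 active means inhibition above a cutoff derived from the DMSO control wells, cut at about 28% in these data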;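 further: 0% = MITF dimer wells with DMSO only; inhibitors lower the bead chemiluminescence by keeping MITF from dimerizing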
AlphaScreen intf2: optically interferes with AlphaScreen signal. LysRS AlphaScreen counterscreen, signal interference, triplicate. shares compounds with MITF inh. inhibition, % at 2.6 µM. 7.6% of 4,700 active;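 active means inhibition above a cutoff derived from the DMSO control wells, cut at about 30% in these data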
Starred values were filed as active, the others as inactive; ! = a repeat was not active. A selection: hits, their analogues and other compounds. The true share with any hit is near 3.4%.

What do the screens show for `CC[N+](CC)=c1scc(-c2ccc([N+](=O)[O-])cc2)s1`?
FBW7 act: 0; TEAD-YAP inh: 48*; GPR151 ag: 1; MITF inh: 10

What do the screens show for `CCC(CC)N1CCN(Cc2cc(OC)c(OC)c(OC)c2)CC1`?
FBW7 act: 0; TEAD-YAP inh: 0; GPR151 ag: 1; MITF inh: 57*; MITF confirm: 2; AlphaScreen intf2: 4

How did COc1ccccc1CN1CCN(Cc2ccccc2Br)CC1 do in these assays?
FBW7 act: 0; TEAD-YAP inh: -16; GPR151 ag: -2; MITF inh: 71*; MITF confirm: 2; AlphaScreen intf2: 6

What do the screens show for `COc1cc(OC)nc(C(SCCNC(=O)c2ccco2)c2ccccc2)n1` (stereo not drawn)?
FBW7 act: 0; TEAD-YAP inh: 5; GPR151 ag: 0; MITF inh: 24

Results for COc1ccc(CN2CCN(Cc3ccccc3Br)CC2)cc1Br ?
FBW7 act: 0; TEAD-YAP inh: -7; GPR151 ag: 0; MITF inh: 75*; MITF confirm: 4; AlphaScreen intf2: 2

How did O=[N+]([O-])c1ccc(N2CCN(Cc3c(F)cccc3F)CC2)cc1 do in these assays?
FBW7 act: 0; TEAD-YAP inh: -6; GPR151 ag: 1; MITF inh: 63*; MITF confirm: 1; AlphaScreen intf2: -2

Results for CCn1c2ccccc2c2cc(CN3CCN(C(=O)Cc4ccccc4)CC3)ccc21 ?
FBW7 act: 0; TEAD-YAP inh: -10; GPR151 ag: -1; MITF inh: 15

Results for COc1ccc(O)c(CN2CCN(c3ccccc3OC)CC2)c1 ?
FBW7 act: 0; TEAD-YAP inh: -8; GPR151 ag: 0; MITF inh: 17

What do the screens show for `Cc1c2oc3c(C)ccc(C(=O)N[C@@H]4C(=O)N[C@H](C(C)C)C(=O)N5CCC[C@H]5C(=O)N(C)CC(=O)N(C)[C@@H](C(C)C)C(=O)O[C@@H]4C)c3nc-2c(C(=O)N[C@@H]2C(=O)N[C@H](C(C)C)C(=O)N3CC(=O)C[C@H]3C(=O)N(C)CC(=O)N(C)[C@@H](C(C)C)C(=O)O[C@@H]2C)c(N)c1=O`?
FBW7 act: 0; TEAD-YAP inh: 95*; GPR151 ag: -1; MITF inh: 4

How did COc1ccc(CC(C)NCc2cc(NC(=O)c3ccccn3)cc(C(=O)N(C)C)c2)cc1 (stereo not drawn) do in these assays?
FBW7 act: 0; TEAD-YAP inh: 12; GPR151 ag: -2; MITF inh: 1

How did CCOC(=O)C1=C(N)OC(c2ccccc2)=C(C#N)C12C(=O)Nc1ccccc12 (stereo not drawn) do in these assays?
FBW7 act: 0; TEAD-YAP inh: 2; GPR151 ag: 1; MITF inh: -11

What do the screens show for `Cc1ccc(Cl)cc1-n1c(/C=C/c2cccc(F)c2)nc2ccccc2c1=O`?
FBW7 act: 0; TEAD-YAP inh: 6; GPR151 ag: 0; MITF inh: -3

How did CC1CN=C(Nc2ccc(OC(F)(F)F)cc2)S1 (stereo not drawn) do in these assays?
FBW7 act: 1; TEAD-YAP inh: -14; GPR151 ag: 1; MITF inh: 10

What do the screens show for `O=P(/C=C(\Cl)c1ccccc1)(/C=C(\Cl)c1ccccc1)N1CCOCC1`?
FBW7 act: 0; TEAD-YAP inh: 1; GPR151 ag: -1; MITF inh: 1

Results for CCN1CCN(Cc2ccc(OC)c(C)c2C)CC1 ?
FBW7 act: 0; TEAD-YAP inh: 9; GPR151 ag: 0; MITF inh: 53*; MITF confirm: 0; AlphaScreen intf2: 3

How did Cc1ccc(-n2nnnc2C2(N(C)C)CCCCC2)cc1 do in these assays?
FBW7 act: 0; TEAD-YAP inh: 1; GPR151 ag: -1; MITF inh: 8

How did O=C1NC(=O)C(=Cc2cc(Cl)ccc2OCc2ccc(C(=O)O)cc2)C(=O)N1 do in these assays?
FBW7 act: -1; TEAD-YAP inh: 0; GPR151 ag: 1; MITF inh: 5

What do the screens show for `CCOc1ccc(NC(=O)CCc2nc(C3=CCN(C)CC3)no2)cc1`?
FBW7 act: -2; TEAD-YAP inh: 2; GPR151 ag: -1; MITF inh: 83*; MITF confirm: 93*; AlphaScreen intf2: 70*

How did O=[N+]([O-])c1ccccc1CN1CCN(Cc2ccccc2F)CC1 do in these assays?
FBW7 act: 0; TEAD-YAP inh: -8; GPR151 ag: 0; MITF inh: 67*; MITF confirm: 3; AlphaScreen intf2: 1

How did CN1CCN(c2ccccc2)CC1 do in these assays?
FBW7 act: 1; TEAD-YAP inh: 1; GPR151 ag: 1; MITF inh: 16

What do the screens show for `COc1ccccc1CN1CCN(Cc2ccccc2C)CC1`?
FBW7 act: 0; TEAD-YAP inh: -8; GPR151 ag: 0; MITF inh: 78*; MITF confirm: 7; AlphaScreen intf2: 9

Results for COc1ccccc1OCCCn1c(C)c(C=O)c2ccccc21 ?
FBW7 act: 0; TEAD-YAP inh: 0; GPR151 ag: 2; MITF inh: -11

What do the screens show for `O=[N+]([O-])c1ccc(N2CCNCC2)cc1N/N=C1/CN2CCC1CC2`?
FBW7 act: 0; TEAD-YAP inh: 9; GPR151 ag: 0; MITF inh: -13

What do the screens show for `COc1ccccc1CN1CCN(Cc2cccc(Cl)c2)CC1`?
FBW7 act: 0; TEAD-YAP inh: -8; GPR151 ag: 1; MITF inh: 69*; MITF confirm: 14; AlphaScreen intf2: -7

How did CCCC(=O)N[C@H]1CCOC1=O do in these assays?
GPR151 ag: 2; MITF inh: 5

What do the screens show for `Cc1cccc(CN2CCN(Cc3ccc(Cl)cc3)CC2)c1`?
FBW7 act: 0; TEAD-YAP inh: 10; GPR151 ag: 0; MITF inh: 59*; MITF confirm: 9; AlphaScreen intf2: 16

How did CC(=O)Oc1cc(C)cc2oc(=O)c3c(c12)CCCC3 do in these assays?
FBW7 act: 1; TEAD-YAP inh: 6; GPR151 ag: 1; MITF inh: 20

How did CCCn1c(N)c(C(=O)C(C)NCCO)c(=O)n(C)c1=O (stereo not drawn) do in these assays?
FBW7 act: 0; TEAD-YAP inh: -1; GPR151 ag: -2; MITF inh: 14

How did CCOc1ccccc1/C=C(\C)[N+](=O)[O-] do in these assays?
FBW7 act: 0; TEAD-YAP inh: 6; GPR151 ag: -1; MITF inh: 1

What do the screens show for `CCOc1cc(CN2CCN(C(C)C)CC2)ccc1OC`?
FBW7 act: 0; TEAD-YAP inh: 10; GPR151 ag: 0; MITF inh: 55*; MITF confirm: 9; AlphaScreen intf2: 11

How did CCOc1ccc(CN2CCN(Cc3ccccc3C)CC2)cc1 do in these assays?
FBW7 act: 0; TEAD-YAP inh: 4; GPR151 ag: 0; MITF inh: 64*; MITF confirm: 9; AlphaScreen intf2: 5

Results for COc1ccccc1CN1CCN(Cc2cccc(C)c2)CC1 ?
FBW7 act: 0; TEAD-YAP inh: -7; GPR151 ag: -2; MITF inh: 69*; MITF confirm: 8; AlphaScreen intf2: 9

Results for Cc1[nH]c2c(Cl)c(Cl)ccc2c1CCN ?
FBW7 act: 0; TEAD-YAP inh: 24; GPR151 ag: 1; MITF inh: 3

Results for COc1ccc(-c2ccc(C=C3C(=O)NC(=S)NC3=O)o2)cc1[N+](=O)[O-] ?
FBW7 act: -1; TEAD-YAP inh: 13; GPR151 ag: -1; MITF inh: 6
